M1 ag: human M1 muscarinic receptor agonism. 360,000 tested, 0.33% active. activation, % at 3 µM. CHO-K1 hM1, Fluo-8 calcium fluorescence, agonist mode; 0% DMSO, 100% acetylcholine EC100;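 active = activation above the run's mean compound activation plus 3 SD, cut at about 16% in these data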;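 also: peak over basal fluorescence ratio within a 140 s kinetic read after compound addition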
Target sequence (P11229 whole entry, looked up): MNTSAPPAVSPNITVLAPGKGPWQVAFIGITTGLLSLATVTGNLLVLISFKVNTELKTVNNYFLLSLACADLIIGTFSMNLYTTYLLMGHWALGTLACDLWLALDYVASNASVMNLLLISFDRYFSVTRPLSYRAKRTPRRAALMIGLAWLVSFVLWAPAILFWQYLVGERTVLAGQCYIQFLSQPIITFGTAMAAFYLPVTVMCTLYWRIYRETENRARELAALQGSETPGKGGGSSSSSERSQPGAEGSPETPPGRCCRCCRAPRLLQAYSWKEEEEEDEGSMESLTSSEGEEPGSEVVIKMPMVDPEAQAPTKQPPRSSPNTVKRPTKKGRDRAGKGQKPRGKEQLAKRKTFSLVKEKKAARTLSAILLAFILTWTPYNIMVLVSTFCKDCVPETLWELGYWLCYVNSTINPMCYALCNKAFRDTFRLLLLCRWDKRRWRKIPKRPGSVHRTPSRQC
CHO-K1 Ca antag: counter-screen for M1 antagonists: effect in parental CHO-K1 cells | ATP-induced calcium, Fluo-8 fluorescence | inhibition, % at 3 µM | 360,000 tested, 0.6% active;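 active = inhibition above a per-plate cutoff, the plate's mean sample inhibition plus 3 SD, cut at about 24% in these data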
M1 ag parental: counter-screen for M1 agonists: effect in parental CHO-K1 cells. Fluo-8 calcium fluorescence; scaled to maximal ATP response, vehicle zero. activation, % at 3 µM. 360,000 tested, 0.48% active; in the data active = activation above about 15%;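 also: untransfected CHO-K1 host cells lacking M1 receptor as counterscreen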
CHRM1 PAM: human CHRM1 positive allosteric modulation. 360,000 tested, 0.088% active. P11229. activation, % at 3 µM. AID 588819. CHO-K1 hM1, Fluo-8 calcium fluorescence, ACh EC20; 0% = ACh EC20, 100% = maximal ACh; in the data active = activation above about 19%, passing the limit was not always enough
M1 antag: human CHRM1 antagonism; P11229; CHO-K1 hM1, Fluo-8 calcium fluorescence, ACh EC80 antagonist; inhibition, % at 3 µM; 360,000 tested, 1.3% active; AID 588852;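 active = percent inhibition above its own plate's cutoff, namely the mean of that plate's compound wells plus 3 SD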;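 also: peak over basal fluorescence ratio during 140 s after agonist addition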
M1 PAM parental: counter-screen for M1 PAMs: effect in parental CHO-K1 cells; ATP EC20, Fluo-8 calcium fluorescence; 0% at ATP EC20, 100% at ATP max; activation, % at 3 µM; 360,000 tested, 0.02% active; AID 602247;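 active = activation above the run cutoff, the mean activation of all test compounds plus 3 SD, cut at about 40% in these data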;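 also: peak over basal fluorescence ratio in a 140 s read after ATP addition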
Of the large screens only hits and unclear results are named; the others gave an inactive call. Only some compounds are listed: those with a hit (about 2.4% of all), similar ones and a draw of the others.

Cc1ccc(C(=O)Sc2cccccc2=O)cc1	CHO-K1 Ca antag 35, M1 antag 33
Cc1cc(O)ccc1NC(=O)CCN1C(=O)c2ccc([N+](=O)[O-])cc2C1=O	CHRM1 PAM 28.5
O=C1C=C(c2cccc(Br)c2)C[C@@H](c2ccc3c(c2)OCO3)C1	none
COc1ccc(CCNC(=O)C(=O)NCC2CCCN2S(=O)(=O)c2ccc(OC)cc2)cc1 (stereo not given)	M1 antag 27
O=C(C1CCN(S(=O)(=O)c2cccc3cccnc23)CC1)N1CCn2c1nc1ccccc12	M1 ag 42.6
O=C(N/N=C/c1cn(-c2cccs2)nc1-c1ccccc1)c1ccccc1O	CHO-K1 Ca antag 29
CCCNc1ncnc2nc[nH]c12	none
CC1CCN(S(=O)(=O)CCNC(=O)c2ccc(F)cc2)CC1	none
CN(C)CCCCOc1ccccc1-c1ccccc1	CHO-K1 Ca antag 24, M1 antag 18
CCOC(=O)C1=CC[C@@H](c2ccccc2C(F)(F)F)N(S(=O)(=O)c2ccc(C)cc2)[C@H]1c1ccc(C#N)cc1	none
O=C(c1ccco1)N1CCN(C(c2ccccc2Cl)c2nnnn2Cc2ccco2)CC1 (stereo not given)	M1 antag 29
COC(=O)c1ccc(CN2CCN(C3CCCC3)C(CCO)C2)cc1 (stereo not given)	M1 antag 92
COc1cc(C=NNc2nc3c([nH]2)c(=O)n(C)c(=O)n3C)ccc1O	none
C=CCn1c(=O)[nH]c2cc(C(=O)N3CCN(c4cccc(Cl)c4)CC3)ccc2c1=O	M1 antag 21
CCOc1ccccc1CNS(=O)(=O)c1ccc(-c2cnc(C3CC3)o2)cc1	M1 antag 35.8
Cc1sc2nc(CN3CCOCC3)nc(N3CCC(C(N)=O)CC3)c2c1C	CHO-K1 Ca antag 25.1
O=C(C[n+]1ccccc1)NNc1ccccc1	none
O=C(COc1ccc([N+](=O)[O-])cc1)Nc1ccc(C(=O)NCc2cccnc2)cc1	none
O=C1NC(c2cccc([N+](=O)[O-])c2)Oc2ccccc21 (stereo not given)	CHO-K1 Ca antag 27
COC(=O)C1CCN(c2ccc(Cl)nn2)CC1	none
CCSc1nsc(NC(=O)Nc2ccc(F)cc2F)n1	none
O=C1C(Cl)=C(N2CCCCCC2)C(=O)N1c1ccccc1	M1 antag 36.1
CC(=O)N1c2ccc(S(=O)(=O)NCCC(=O)Nc3ccc(F)cc3)cc2CC1C (stereo not given)	none
O=C(OCCOc1ccc(Cl)cc1)c1cc(S(=O)(=O)N2CCCCC2)ccc1N1CCOCC1	none
O=C(CN1C(=O)/C(=C/c2ccc(Cl)cc2)SC1=S)NC1C=CS(=O)(=O)C1 (stereo not given)	none
CCc1sc(C(=O)Nc2ncccc2O)cc1C	CHRM1 PAM 25.3
COc1cc(CN(C2CC2)S(=O)(=O)c2ccccc2Br)cc(OC)c1	none
CCOC(=O)c1cc(C(=O)c2cc(F)ccc2O)coc1=N	none
CC[n+]1c(-c2ccc(C)cc2)csc1Nc1c(C)n(C)n(-c2ccccc2)c1=O	M1 antag 35
O=C1/C(=C/c2ccc(N3CCCC3)cc2)NC(=S)N1C1CC1	M1 ag 34, CHO-K1 Ca antag 45, M1 ag parental 56, M1 antag 35
COc1ccc(CCNC(=O)c2cc(-c3ccncc3)nc3c(Cl)cccc23)cc1OC	M1 antag 37.6
Cc1cc(C)cc(NC(=O)c2ccc(CSc3nnnn3C)cc2)c1	M1 antag 27.9
CCCCn1c(N)c(N(CCC(C)C)C(=O)c2cc(S(=O)(=O)N3CCOCC3)ccc2F)c(=O)[nH]c1=O	CHRM1 PAM 21
Cc1ccccc1S(=O)(=O)Cc1ccc(C(=O)NCc2ccc(F)cc2)o1	none
O=c1c2ccccc2nnn1Cc1nnc(-c2ccccc2Br)o1	M1 ag 16
COCCNC(=O)CCC1CCN(Cc2ccc(-c3ccccc3)cc2)CC1	M1 antag 99.1
CCCCn1c(N)c(N(CCC(C)C)C(=O)Cc2ccc(S(=O)(=O)N3CCOCC3)s2)c(=O)[nH]c1=O	none
CCCCCCCCCCCCCCCC[n+]1ccc(/C=N/O)cc1	M1 antag 31.3
Cc1sc2ncnc(N3CCC(C(=O)NNC(=O)COc4ccccc4F)CC3)c2c1C	none
COc1ccc(-c2cc(N)n(S(=O)(=O)c3ccc(F)cc3)n2)cc1OC	none
Cc1ccc(NC(=O)CCN2CCOCC2)cc1C	none
Cc1cc(C)c(NC(=O)CSc2nnc(CNC(=O)c3c(F)cccc3Cl)o2)c(C)c1	none
O=[N+]([O-])c1cc2c(c([N+](=O)[O-])c1)Nc1ccccc1O2	M1 ag parental 16.8
COc1ccc(C(C#N)CC(=O)c2ccc(OC)c(OCc3ccccc3)c2)cc1OC (stereo not given)	none
CCCC1C(=O)Nc2ccccc2N1C(=O)c1ccc(C(C)(C)C)cc1 (stereo not given)	none
CCOC(=O)N1CCC(N2CCN(c3cc(C)ccc3C)CC2)CC1	M1 antag 51
Cn1cc(CNCc2ccc(OC(F)(F)F)cc2)c(-c2ccc3c(c2)OCCO3)n1	M1 antag 33
CCCCC(=O)NC(=S)NNC(=O)c1ccc(OC)cc1	M1 ag parental 31
NC(=O)CC(NC(=O)Cc1ccc(Cl)cc1)c1ccc(NC2CCN(Cc3ccccc3)CC2)c([N+](=O)[O-])c1 (stereo not given)	none
O=C(CSc1nnc(CNC(=O)c2cccs2)o1)NC1CCCCC1	CHO-K1 Ca antag 24.6
CCN(C(=O)c1cccs1)c1nc(-c2ccc(OC)cc2)cs1	none
O=C(COc1cccnc1[N+](=O)[O-])Nc1ccc2c(c1)OC(F)(F)O2	M1 antag 50
CN(C)CCCN(C(=O)c1cc(Cl)sc1Cl)c1nc2cc3c(cc2s1)OCO3	M1 antag 96
NC(=S)NN=C1CSSC1	none
Clc1ccc(CCNc2ncnc3nc[nH]c23)cc1	CHO-K1 Ca antag 30, M1 antag 30
COc1ccc(C(=O)C2CCCN(S(=O)(=O)c3ccc(C(C)=O)cc3)C2)c(C)c1 (stereo not given)	M1 ag parental 16, M1 antag 43
Cn1c(=O)c(C(=O)N2CCc3ccccc32)cc2cccnc21	none
Cc1nnc(NC(=O)CSc2nccn2Cc2ccccc2)s1	none
S=C(Nc1cccc2ccccc12)NN1CCOCC1	none
O=C(NCCO)c1nc(C(=O)c2ccccc2)c2ccccc2n1	none
NCCCCNCCCN	M1 ag 79
O=C(c1ccc(Cl)c(S(=O)(=O)N2CCOCC2)c1)N(c1ccccn1)C1CCCCC1	none
CC(C)Oc1cccc(-c2cc(C(=O)N3CCN(c4ncccn4)CC3)c3ccccc3n2)c1	M1 antag 27
COc1ccc(C(CNC(=O)c2cccc(NS(=O)(=O)c3ccccc3)c2)N(C)C)cc1 (stereo not given)	M1 antag 48.2
NC(=O)COC(=O)c1cc(-c2cccs2)nn1-c1ccccc1	none
Cc1ccc(/C=C/C(=O)OCC(=O)N(C)c2c(N)n(Cc3ccccc3)c(=O)[nH]c2=O)o1	none
Cc1nc2sccn2c(=O)c1S(=O)(=O)NCc1ccccc1	CHO-K1 Ca antag 25.4
COc1ccccc1NC(=O)c1cc2c(=O)n(C)c3ccccc3c2n1C	M1 antag 92.7

High-throughput results from PubChem.
